The list is not random: actives were taken first. Their share in the collection is about 13%.
Marburg entry inh = qHTS for inhibitors of binding or entry into cells for Marburg Virus; Marburg virus pseudotyped entry inhibition, cell reporter; Potency, µM (top dose mostly 37.8 µM), without a hit: at the top dose activity change, negative = inhibition, most hits filed as inhibitors; 1.8% of 300,000 active; AID 540276, 2011; calls by dose curve; tested in HEK293 cells; note: potency is the fitted concentration of half-maximal effect; % is set by controls: 0 for no effect and ±100 for the full control effect
FMDV inh = High Throughput Screening for Foot and Mouth Disease Virus Antivirals; FMDV antiviral cell-based qHTS; 1.2% of 410,000 active; Potency, µM (top dose mostly 57.9 µM), inactives show at the highest dose activity change, negative = inhibition, most hits filed as inhibitors; AID 1159524, 2015; calls by dose curve; tested in HEK293T cells; note: read-out not given here; potency is the fitted concentration of half-maximal effect; % is set by controls: 0 for no effect and ±100 for the full control effect; nearly all actives have a fitted effect of over 45% in size
Shiga inhibitor = A qHTS for Small Molecule Inhibitors of Shiga Toxin | inhibition, % at 38.7 µM | 9.2% of 290,000 active | Vero cells, Shiga toxin protein synthesis inhibition reporter; in the data active = inhibition mostly above about 28%, no sharp cut-off; inactive = mostly below about 43%; note: 0% is about no effect
HCV inhibitor = qHTS Assay for Inhibitors of Hepatitis C Virus (HCV); 3.4% of 340,000 active; Huh7.5.1 HCVcc-Cre infection, luciferase reporter, 44 h; Potency, µM (titrated, usually from 41.8 µM), for inactives: top-dose activity change, negative = inhibition, actives largely listed as inhibitors; active = well fitted inhibition curve with a large enough effect; inconclusive = small, poorly fitted or top-dose-only effect, or another doubt; inactive = no such curve, though single readings can be large or run the other way; note: potency is the fitted concentration of half-maximal effect; % is set by controls: 0 for no effect and ±100 for the full control effect
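HCVcc-Cre virus at an moi near 0.5 was added right after compound to cells cultured 4 h from seeding (1,000 cells/well). Luciferase activity was determined 44 h later, 15 min after substrate addition at RT.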
CHX counter = Cycloheximide Counterscreen for Small Molecule Inhibitors of Shiga Toxin; cell reporter, cycloheximide protein synthesis inhibition counterscreen; max response, %; 12% of 300,000 active; in the data active = max response mostly above about 13%, no sharp cut-off; inactive = mostly below about 14%; note: read at 38.3 µM for the half of the compounds with a filed dose; 0% is about no effect
Lassa entry inh = qHTS for Inhibitors of binding or entry into cells for Lassa Virus; Lassa virus pseudotype entry inhibition, cell reporter; 1.2% of 300,000 active; Potency, µM (series often up to 37.9 µM), inactives show top-dose activity change, negative = inhibition, most hits filed as inhibitors; calls by dose curve; tested in HEK293 cells; note: potency is the fitted concentration of half-maximal effect; % is set by controls: 0 for no effect and ±100 for the full control effect; nearly all actives have a fitted effect of over 50% in size
Numbers without * were called inactive; ? = inconclusive; nt = no result shown; [ ] = another dose, or the depositor's remark.

SMILES | Marburg entry inh | FMDV inh | Shiga inhibitor | HCV inhibitor | CHX counter | Lassa entry inh
COc1ccc2o/c(=N\O)c(C(=O)Nc3ccccc3OC)cc2c1 | -3% | 3% | 27 | 6% | 7 | -1%
CCCCn1nnnc1C(CCSC)N1CCC(n2c(=O)[nH]c3ccccc32)CC1 (stereo not drawn) | nt | -13% | nt | nt | nt | nt
CC1(C2CC2)NC(=O)NC1=O (stereo not drawn) | 13% | -10% | -18 | 2% | -3 | ?
COc1ccc(NC(=O)CCc2nc(C3=CCN(Cc4cccc(Cl)c4)CC3)no2)cc1OC | nt | 32µM* | nt | nt | nt | -27%[46.1 µM]
N=c1c(C(=O)NCCN2CCOCC2)cc2c(=O)n3ccccc3nc2n1CCCN1CCOCC1 | ? | 28% | -4 | 9% | -9 | -9%[46.1 µM]
Cc1ccc(NC(=O)NC(=O)N(C(C)C)S(C)(=O)=O)nc1 | 6% | -3% | -34 | 39% | 14* | -2%
CCS(=O)(=O)c1nc(S(=O)(=O)c2ccc(C)cc2)c(NCC(C)C)s1 | 8%[46.1 µM] | 47% | 8 | nt | -5 | -22%[46.1 µM]
O=C(CCCN1C(=O)c2cccnc2C1=O)Nc1ccc(F)cc1Cl | 3%[46.1 µM] | 7% | -4 | 11% | -1 | 1%[46.1 µM]
CC(CN1CCCC1)OC(=O)c1ccc(Cl)cc1Cl (stereo not drawn) | nt | 28% | -2 | 9% | 6 | nt
Fc1ccc(NC2=NCCCCC2)cc1 | -5%[46.1 µM] | -6% | -4 | -5% | 1 | nt
CCOc1ccc(NC(=O)c2ccccc2OCC(=O)c2ccccc2)cc1 | ? | 5% | 52 | ? | 48* | -20%
COc1ccc(CCNC(=O)Cc2cc(OC)c(OC)cc2Br)cc1OC | -18%[46.1 µM] | -15% | 20 | 23% | 16* | 19%[46.1 µM]
NC(=O)c1cc(-c2ccccc2)sc1NC(=O)CN1CCCCC1 | 6.3µM* | 8% | 36 | 13µM* | 11* | ?
CCOc1ccc(N2C(=O)c3ccccc3C2=O)cc1 | ? | 31% | 8 | 10% | 8 | ?
CC12CC(c3ccccc3O1)N(C(=O)c1ccco1)C(=S)N2c1ccc(F)cc1 (stereo not drawn) | ? | 0% | -14 | 2.8µM* | -2 | ?
COc1ccccc1NC(=O)c1cc2c(C)nn(-c3ccccc3)c2s1 | ? | -12% | nt | nt | nt | -19%[46.1 µM]
O=C(/C=C/c1cccs1)N1CCN(c2ccccc2F)CC1 | 10% | 19% | 63* | -10% | 15* | 12%
Cc1cc(C(=O)CCC(=O)N2CCN(S(=O)(=O)c3ccccc3)CC2)c(C)s1 | -8% | -20% | nt | 3% | nt | 1%[46.1 µM]
O=C(Cc1c(Cl)cccc1Cl)Nc1ccncc1Cl | nt | ? | 15 | ? | -2 | nt
COc1ccccc1NC(=O)c1c(C)nn(-c2ccccc2)c1Cl | nt | 3% | 13 | -3% | 14* | nt
CC(=O)Nc1ccc(S(=O)(=O)NC2(C(F)(F)F)NC(=O)N(Cc3ccccc3)C2=O)cc1 (stereo not drawn) | 34% | -3% | 9 | 12% | 0 | -17%
CN(C)c1cccc(C(=O)Nc2ccc3nc4n(c(=O)c3c2)CCCCC4)c1 | nt | 0% | 53* | ? | 24* | nt
O=P(N1CCCCC1)(N1CCCCC1)C(Cl)(Cl)Cl | -3% | -18% | -15 | -1% | -2 | 12%
O=C(Cc1ccccc1F)Nc1ccc2c(c1)CCC2 | ? | 51% | 73* | -3% | 28 | -3%
CCN(CC)CCNC(=O)C1CCCN(c2nnc(C)c3c(C)n(-c4ccc(Cl)cc4)nc23)C1 (stereo not drawn) | nt | -2% | nt | nt | nt | -13%[46.1 µM]
SMILES | Marburg entry inh | FMDV inh | Shiga inhibitor | HCV inhibitor | CHX counter | Lassa entry inh
COc1ccc(C(c2c(NC(=O)c3ccco3)sc(C)c2C)N2CCOCC2)cc1 (stereo not drawn) | -16% | -1% | nt | ? | nt | ?
CCCS(=O)(=O)N1CCC(C(=O)NC2CCC(C)CC2)CC1 (stereo not drawn) | 27% | 29% | 20 | 5% | 22 | 15%
O=C(NCc1cn2ccccc2n1)c1ccco1 | nt | 2% | 37 | 12% | 25* | nt
CCC(=O)N1CCc2cc(CNC(=O)Nc3ccc(OC)cc3OC)ccc21 | nt | 16% | nt | nt | nt | 21%[46.1 µM]
CC(=O)N1CCN(c2ccc(NC(=O)c3ccc(Cl)cc3)cc2)CC1 | nt | 2% | -12 | 7% | -4 | nt
O=C1N/C(=C/c2ccc(N3CCOCC3)o2)C(=O)N1c1cccc(Cl)c1 | ? | -17% | 23 | ? | 22* | -30%
Cn1c(C2CCC2)nc2cc(C(=O)N3CCOc4ccccc4C3)cc(NC(=O)C3CCCO3)c21 (stereo not drawn) | nt | -7% | nt | nt | nt | nt
CC(/C=C/c1ccccc1)=N\NC(=O)c1cc(C)[nH]n1 | 28% | 12% | 33 | 14µM* | 36* | 1%
COc1cc(F)ccc1-c1csc(C(O)(c2ccccc2)C(F)(F)F)n1 (stereo not drawn) | nt | -18% | nt | nt | nt | nt
CC(C)C(C(=O)NC1=NCCS1)c1ccc(Cl)cc1 (stereo not drawn) | -4%[46.1 µM] | -25% | -5 | ? | 6 | -15%
Cc1csc(NC(=O)C2CCN(S(=O)(=O)c3cccs3)CC2)n1 | ? | ? | -8 | ? | 8 | -15%[46.1 µM]
O=C(NC1CCCCNC1=O)c1ccc(Cl)cc1 (stereo not drawn) | -1% | 30% | 26 | 12% | 11 | 3%
COC(=O)C1=C(C)NC(C)=C(C(=O)OCCSc2ccccc2)C1C (stereo not drawn) | nt | nt | 23* | nt | 13* | nt
COc1cc(/C=C/c2nnc3c4ccccc4ncn23)cc(OC)c1OC | ? | 0% | 14 | 2.2µM* | 14* | ?
COC(=O)c1sccc1S(=O)(=O)Nc1ccc(C)cc1 | nt | 3% | 2 | 14% | 16* | nt
CC(C)S(=O)(=O)c1csc(NC(=O)Nc2cccc([N+](=O)[O-])c2)c1Cl | nt | ? | 13 | 25µM* | 4 | nt
CSCCC(N)C(=O)NC(CC(C)C)C(=O)NC(Cc1ccccc1)C(=O)O (stereo not drawn) | nt | 0% | nt | nt | nt | nt
CCOC(=O)c1c(C)[nH]c(C(=O)N2CCc3cc(OC)c(OC)cc3C2)c1C | -20% | ? | nt | 11µM* | nt | ?
CC(=O)c1ccc(-c2ccc(C(=O)N3CCCc4ccccc43)o2)cc1 | ? | -15% | 142 | ? | 27* | ?
Cn1c(=O)c2c(SCC(=O)N3CCCc4ccccc43)nc(CC(C)(C)C)nc2n(C)c1=O | nt | 22µM* | 16 | ? | -3 | nt
CCOc1ccc(CN2CCN(CC3=Cc4cccc(OC)c4OC3)CC2CCO)cc1 (stereo not drawn) | nt | ? | -26 | 10µM* | -3 | nt
O=C(Nc1ccc2ccccc2c1)NC1CCS(=O)(=O)C1 (stereo not drawn) | 12% | 23% | 88 | -8% | 14* | 14%
COc1ccccc1CNC(=O)Cc1ccc(C)cc1 | nt | 43% | 38 | -17% | 25* | nt
COC(=O)c1sccc1NC(=O)Nc1ccc(Cl)c(Cl)c1 | ? | 36% | 23 | ? | 27* | -7%
CCOC(=O)NC1(C(F)(F)F)NC(=O)N(Cc2ccco2)C1=O (stereo not drawn) | 7% | 5% | 20 | 2% | 1 | 7%
